# NPR1 antag = Natriuretic polypeptide receptor (hNpr1) antagonism - Primary qHTS; HEK293 hNpr1 GloSensor cGMP, ANP-stimulated luminescence; AID 1347048, 2019; 76,000 compounds, 1.6% hits; Atrial natriuretic peptide receptor 1 (Homo sapiens), P16066; Potency, µM (highest dose often 46.3 µM), for the others: at the top dose activity change, negative = inhibition, actives largely listed as inhibitors; calls by dose curve; note: nearly all actives have a fitted effect of over 60% in size
#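 Compound pre-incubated 30 min at room temperature on GloSensor-loaded HEK293 cells stably carrying hNpr1 and the pGS-40F cGMP biosensor. Stimulation uses hNppA at 0.1 nM final; luminescence is taken at baseline and 20 min post-agonist.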
# HEK cytotox = Cytotoxic Profiling in HEK 293 Cell Line of Diverse Libraries Using Quantitative High-Throughput Screening; HEK 293 viability, ATP luminescence (CellTiter-Glo), 48-72 h; Potency, µM (series often up to 115 µM), for inactives: top-dose activity change, negative = cytotoxicity, hits mostly inhibitors; 94,000 compounds, 6.6% hits; AID 1345083, 2018; note: nearly all actives have a fitted effect of over 60% in size
#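 Pintool-delivered compounds were incubated with HEK 293 cells (250 cells/well) at 37 degree Celsius for 48 or 72 hr. ATP-dependent luminescence (CellTiter-Glo) then reported remaining viable cells.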
# FLuc inh = Firefly luciferase inhibition profiling of diverse chemical library using quantitative high-throughput screening; purified P. pyralis luciferase, luminescence, biochemical; Potency, µM (series often up to 115 µM), usual class: inhibitors; 76,000 compounds, 2.5% hits; Luciferin 4-monooxygenase (Photinus pyralis), P08659; note: nearly all actives have a fitted effect of over 65% in size
# Target sequence (P08659 whole entry, looked up): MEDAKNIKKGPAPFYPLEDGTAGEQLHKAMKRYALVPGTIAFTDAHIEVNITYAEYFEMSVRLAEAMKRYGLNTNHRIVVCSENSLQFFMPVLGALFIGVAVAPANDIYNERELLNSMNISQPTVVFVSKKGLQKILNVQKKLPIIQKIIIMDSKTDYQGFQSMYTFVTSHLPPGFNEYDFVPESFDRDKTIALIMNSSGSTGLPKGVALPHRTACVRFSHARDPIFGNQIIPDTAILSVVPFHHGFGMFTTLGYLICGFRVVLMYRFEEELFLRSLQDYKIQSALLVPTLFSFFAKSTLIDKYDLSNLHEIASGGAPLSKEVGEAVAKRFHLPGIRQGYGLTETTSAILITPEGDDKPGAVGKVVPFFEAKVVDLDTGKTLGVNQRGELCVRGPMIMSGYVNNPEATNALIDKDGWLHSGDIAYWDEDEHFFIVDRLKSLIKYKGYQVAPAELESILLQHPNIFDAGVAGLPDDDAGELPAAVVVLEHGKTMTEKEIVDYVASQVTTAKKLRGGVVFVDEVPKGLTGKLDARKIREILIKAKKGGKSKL
#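 Purified P. pyralis luciferase (10nM final) in 50mM Tris acetate pH 7.5, 10mM Mg acetate, 0.01% Tween-20, 0.05% BSA with 10uM D-luciferin and 10uM ATP. Compounds titrated qHTS. Luminescence imaged on CCD.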
# NIH3T3 tox = Cytotoxic Profiling in NIH 3T3 Cell Line of Diverse Libraries Using Quantitative High-Throughput Screening; NIH 3T3 viability, CellTiter-Glo ATP luminescence, 48-72 h; AID 1345082, 2018; 94,000 compounds, 4.3% hits; Potency, µM (top dose mostly 96.7 µM), inactives show at the highest dose activity change, negative = cytotoxicity, usual class: inhibitors; note: nearly all actives have a fitted effect of over 55% in size
#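 Cytotoxicity was measured by CellTiter-Glo ATP luminescence after 48 or 72 h compound exposure at 37 °C. Mouse NIH 3T3 fibroblasts were seeded at 400 cells/well and dosed by 23 nL pin transfer.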
# GPT2 inh = Primary qHTS assay for inhibitors of Glutamate pyruvate transaminase 2 (GPT2); Alanine aminotransferase 2 (Homo sapiens), Q8TD30; Recombinant GPT2, coupled pyruvate oxidase/HRP Amplex Red fluorescence; Potency, µM (series often up to 57.7 µM), inactives show at the highest dose activity change, negative = inhibition, actives largely listed as inhibitors; 100,000 compounds, 0.25% hits; AID 1671188, 2021; note: nearly all actives have a fitted effect of over 60% in size
#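 Fluorescence read-out: pyruvate from GPT2 turnover coupled to pyruvate oxidase, HRP and Amplex Red (0.2mM ThPP, 0.2U/mL PO and HRP, 50uM Amplex final). Substrates 250uM a-KG, 2mM L-alanine; enzyme 10ng/uL; 30 min RT.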
# * = called active by the depositor; i = inactive; ? = inconclusive; . = no result given; ! = repeats disagree; [ ] = dose if it differs, or a comment. Hits are enriched below; roughly 10% of the tested compounds scored in any of these assays. Unless noted, calls come from the whole dose curve; as a rule, active = well fitted curve in the direction sought with a large enough effect; inconclusive = small, poorly fitted or top-dose-only effect, or another doubt; inactive = no such curve, though single readings can be large; an effect the other way counts as inactive or inconclusive. % is set by controls: 0 for no effect and ±100 for the full control effect; potency is the fitted concentration of half-maximal effect.
SMILES,NPR1 antag,HEK cytotox,FLuc inh,NIH3T3 tox,GPT2 inh
CC(NC(=O)c1csc2nc(-c3cccc(C(F)(F)F)c3)cn12)c1ccncn1 (centres undefined),0%,?,40µM*,?,-20%
CC(C)C(=O)N1CCC(Oc2ccc3c(cnn3CCC(=O)O)c2)CC1,0%[70.6 µM],-12%[172 µM],i,?,4%[88.5 µM]
O=[S+]1([O-])NCC2(CCN(Cc3ccc(OC(F)(F)F)cc3)CC2)Nc2ccccc21,1%,40µM*,i,?,2%
OCc1cccc(-c2ccc3ncc(Nc4ccnc(N5CCOCC5)c4)n3n2)c1,6%[70.6 µM],100µM*,?,?,1%[88.5 µM]
CC(C)NC(=O)C[C@@H]1CCNC[C@@H]1Cc1cc(CC2CCCCC2)on1,-1%[70.6 µM],?,i,100µM*,i
O=C(c1cccs1)N1CCCN(c2cc(-c3ccc(Cl)cc3)[nH]n2)CC1,?,45µM*,?,?,i
COc1ccccc1C(=O)Nc1cc2c(cc1N1CCCC1)n(C)c(=O)n2C,.,.,.,.,i
COCCNC(=O)c1nc(-c2c(C)cccc2C)c2ccccn12,-1%[70.6 µM],35µM*,i,?,-5%[88.5 µM]
Cn1nc(C2CCN(C(=O)c3ccc(F)cc3)CC2)n(Cc2ccccc2)c1=O,.,-21%,.,?,-11%
COc1cccc(CN2CCNc3cnc(OCc4cccnc4)cc3C2)c1,-24%[70.6 µM],?,i,?,3%[88.5 µM]
O=C(NCc1ccccc1)c1ccc2nnc(-c3cccc(C(F)(F)F)c3)n2c1,.,35µM*,.,?,i
COc1ccc(C(=O)N[C@@H]2CN(Cc3ccccc3)C[C@H]2CN(C)C)cc1F,.,6.3µM*,.,20µM*,2%
CC(=O)Nc1ccc(S(=O)(=O)N2C[C@@H]3C[C@H](C2)c2c(-c4ccc(Cl)cc4)ccc(=O)n2C3)cc1,3%,i,i,1%,i
CC1=C[C@@H](CNS(C)(=O)=O)[C@H](C(C)C)C[C@H]1Cc1nnc(-c2ccccc2F)o1,0%[70.6 µM],?,i,?,1%[88.5 µM]
Cc1ccccc1CN1Cc2nc(-c3ccc4c(c3)OCO4)ccc2OCC1=O,-21%[70.6 µM],35µM*,i,?,-3%[88.5 µM]
Cc1nnc(-c2cc(-c3ccc(CO)cc3)ccn2)n1Cc1ccncc1,1%[70.6 µM],4%[172 µM],i,?,i
Cc1ccc(-c2noc([C@@H]3C[C@@H](O)CN3Cc3ncc[nH]3)n2)cc1F,-10%[70.6 µM],?,25µM*,?,-12%[88.5 µM]
Cc1noc(C2CC3(CCN(C(=O)CCCc4c[nH]c5ccccc45)CC3)CN2C)n1 (centres undefined),-18%,?,i,-32%,-14%
COc1ccc(-c2noc(Nc3ccc(OC)cc3OC)n2)cc1,-2%,?,25µM*,-29%,i
c1ccc(-c2cnc3n[nH]c(-c4ccccc4)c3n2)cc1,-12%[70.6 µM],100µM*,i,?,i
CCN(C)C(=O)CCc1c(C)nn(-c2cccc(C)c2)c1Oc1ccccc1,-21%,40µM*,i,35µM*,-21%
CN(C)c1cccc(-c2cnc3[nH]cc(CC(=O)NCc4cccnc4)c3c2)c1,-10%[70.6 µM],?,?,?,i
CCCN1CCC2(CCN(C(=O)c3cccc(Cl)c3)CC2)Oc2ccccc21,11%,?,i,?,i
COC(=O)[C@@H]1Cc2c([nH]c3ccccc23)[C@H]2C[C@@H](NCCNC(C)=O)C[C@@H](c3ccccc3F)N21,-5%,?,?,79µM*,0%
O[C@@H]1CCC2CC1[C@@H](O)CN2Cc1ccc(-c2ccccc2)cc1 (some centres undefined),.,79µM*,.,?,.
SMILES,NPR1 antag,HEK cytotox,FLuc inh,NIH3T3 tox,GPT2 inh
Cc1ccc(Nc2ccnc(N3CCCC(C(=O)N4CCN(Cc5ccccc5)CC4)C3)n2)cc1 (centres undefined),.,13µM*,.,40µM*,i
Cc1ccc(NC(=O)N[C@H]2C[C@@H](c3nc(-c4ccc(F)cc4)no3)N(C)C2)cc1,-17%[70.6 µM],-26%[172 µM],?,?,1%[88.5 µM]
O=C(NCc1ccc2c(c1)OCO2)c1cnc2c(c1)N(Cc1ccccc1)CCC2,4%[70.6 µM],?,i,50µM*,i
O=C(NC1CCCCCC1)c1ccc2oc(-c3ccncc3)nc2c1,.,35µM*,.,-24%,-16%
COc1ccc(CN[C@H]2C[C@@H](Cc3cc(CN(C)c4ccccc4)on3)C2(C)C)cc1,-30%[70.6 µM],28µM*,i,?,0%[88.5 µM]
CN1CCN(C(=O)CC2CCCN(c3cnn(CC4CC4)c(=O)c3)C2)CC1 (centres undefined),3%,11%,i,-6%,i
COc1ccc(-c2ccccc2NC(=O)C2CCCN(Cc3ccccc3O)C2)cc1 (centres undefined),0%,25µM*,i,?,4%
CN(CC(=O)N1CCC(CCOc2ccccc2F)C1)S(=O)(=O)c1cccs1 (centres undefined),-16%,50µM*,i,?,-7%
CN(C)CCNC(=O)C1CCc2sc(C(=O)N3CCOCC3)cc2C1 (centres undefined),-2%,0%,i,4%,-6%
COc1ccccc1C(=O)N1CCCn2nc(C)c(-c3ccccc3OCc3ccccc3)c21,-2%,?,i,?,-9%
Cc1nc(-c2ccc(Cl)cc2)n(Cc2ccc(F)c(F)c2)c(=O)c1CCO,-23%,45µM*,i,?,i
O=C(NCc1cccc(F)c1)c1nc2c(o1)CCN(CCCc1ccccc1)CC2,-2%[70.6 µM],?,i,89µM*,i
O=C(c1cncc(Br)c1)N1CCC(CCOc2ccccc2F)C1 (centres undefined),-15%,40µM*,i,?,-17%
OC1(c2cccc(C(F)(F)F)c2)CCN(Cc2nc(-c3cccs3)no2)CC1,?,?,i,?,-12%
O=C(NC1CCCN(c2ccc3nnc(C4CC4)n3n2)C1)c1ccccc1Cl (centres undefined),.,?,.,-20%,.
O=C(C1CCCC1)N1Cc2ccccc2CC2(CCN(Cc3ccncc3)C2)C1 (centres undefined),.,?,.,?,i
CCNC(=O)N[C@H]1C[C@@H](Cc2cc(-c3ccccc3)on2)C1(C)C,-21%[70.6 µM],?,?,?,-14%[88.5 µM]
CC(=O)c1ccc(NC(=O)N[C@H]2CCN3C(=O)[C@@H](Cc4ccccc4)NC(=O)[C@H]23)cc1,-2%[70.6 µM],-16%[172 µM],i,-4%[174 µM],i
CC(=O)c1cccc(NC(=O)CN2C(=O)NC(c3ccc(C)cc3)C3=C2COC3=O)c1 (centres undefined),0%,?,i,-24%,i
CN(C)Cc1ccc(-c2cc3c(ccn3Cc3cccnc3)c(C3=CCOCC3)n2)cc1,-9%[70.6 µM],56µM*,i,25µM*,1%[88.5 µM]
CC(C)Cn1c(=O)c(C(=O)N2CCCC2)nc2cccnc21,.,-4%[172 µM],.,4%[138 µM],-1%[88.5 µM]

# Source: PubChem BioAssay
